Our source for the growth values is PubChem BioAssay (NCI).

This is part of a sample that, as a whole, favours compounds with a hit. Of some 83,000 tested, about 20% had one in any assay.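 Compound tested at a single concentration for 48 hours in 96-well plates; a percent growth value below 10 was scored as active.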 A number with no mark means an inactive call. The source made the active and inactive calls.

Test systems include T-47D breast; BT-549 breast; MDA-MB-435 melanoma; SW-620 colon; MCF7 breast; HCT-116 colon; HCC-2998 colon; KM12 colon.
Assay in all cases: NCI-60 one-dose screen, 48 h (100 = growth as untreated, 0 = no growth, -100 = all killed)
Conditions in all cases: 10 µM unless noted

Turning to `Cc1cc2nc(CN)[nH]c2cc1C`, the growth in the test on T-47D breast is 94.4%; with BT-549 breast it was 101%; in the test on MDA-MB-435 melanoma it was 109%; in the test with SW-620 colon, 108%; in the test on MCF7 breast, 96.7%; in the test on HCT-116 colon, 104%. For the same molecule, the results for the growth with HCC-2998 colon and in the test on KM12 colon were 106% and 103%, respectively.
For the molecule `CC(C)(C)c1ccc(OC(=O)Nc2ccccc2)cc1`, the growth is 99.7% with T-47D breast; 87.5% with BT-549 breast; 107% with MDA-MB-435 melanoma; 106% with SW-620 colon; 110% in the test with MCF7 breast; 97.4% in the test with HCT-116 colon. For the same molecule, the growth in the test with HCC-2998 colon was 107%; in the test with KM12 colon, 104%.
As to `CCSc1cnnc2ccccc12`, the growth is 107% in the test with T-47D breast; 116% with BT-549 breast; 105% in the test with MDA-MB-435 melanoma; 113% in the test with SW-620 colon; 108% in the test on MCF7 breast; 106% in the test on HCT-116 colon. The growth in the test on HCC-2998 colon is 101%; in the test on KM12 colon, 113%.
On to `O=c1c2cc(Cl)ccc2oc2ccc(OCCCCCN3CCCCCC3)cc12`, for which the growth was 74.4% in the test on T-47D breast; 79% with BT-549 breast; 80.8% in the test on MDA-MB-435 melanoma; 84.6% in the test on SW-620 colon; 75.3% in the test on MCF7 breast; 57.8% in the test with HCT-116 colon. Further, the growth in the test on HCC-2998 colon is 88.5%; with KM12 colon, 84.8%.
As for `CC(C)CC1NC(=O)C(CC(C)C)N(CO)C1=O` (stereo not given), the growth was 96.5% in the test with T-47D breast; 101% with BT-549 breast; 111% in the test with MDA-MB-435 melanoma; 112% in the test on SW-620 colon; 92.7% in the test with MCF7 breast; 98.8% in the test with HCT-116 colon. In addition, the growth in the test with HCC-2998 colon was 102%; with KM12 colon, 110%.
Take `CCN(CC)CCCCCCCCNc1c2ccc(Cl)cc2nc2ccc(OC)cc12`: the growth with T-47D breast was -37.9% (active); in the test with BT-549 breast it was -82.6% (active); in the test on MDA-MB-435 melanoma, -81.9% (active); with SW-620 colon it was -31.9% (active); in the test on MCF7 breast it was -75.1% (active); with HCT-116 colon, -63.8% (active). The growth in the test on HCC-2998 colon is -89.1% (active); in the test with KM12 colon it was -49.5% (active).
Turning to `Nc1c(Br)cc2c(c1Br)Cc1cc(Cl)ccc1-2`, the growth with T-47D breast is 66%; in the test on BT-549 breast it was 128%; in the test with MDA-MB-435 melanoma it was 102%; in the test with SW-620 colon it was 98.2%; in the test with MCF7 breast, 80.6%; in the test on HCT-116 colon, 97.1%. For the same molecule, the growth is 102% with HCC-2998 colon and 98.7% in the test with KM12 colon.
For `CCCCCCCCCCCC1=NC(C)(C)CN1CCO`, the growth in the test with T-47D breast is 65.2%; in the test on BT-549 breast, 80.6%; with MDA-MB-435 melanoma it was 8.66% (active); in the test on SW-620 colon it was 23.1%; in the test on MCF7 breast, 30.3%; in the test with HCT-116 colon, 17.8%. In addition, the values for the growth in the test with HCC-2998 colon and with KM12 colon were -17.5% (active) and 29.1%, respectively.
Take `CCSCC1CC(O)(c2ccccc2)C(c2ccccc2)C(c2ccc(F)cc2)O1` (stereo not given): the growth in the test on T-47D breast is -17.5% (active); in the test with BT-549 breast, -12.1% (active); with MDA-MB-435 melanoma, -18.8% (active); with SW-620 colon, -25.8% (active); in the test with MCF7 breast, 1.86% (active); in the test with HCT-116 colon, -31.2% (active). The growth with HCC-2998 colon was 2.23% (active); with KM12 colon, -9.64% (active).
As for `C=CCOc1ccc2c(C)cc(=O)oc2c1`, the growth is 105% in the test on T-47D breast; 109% in the test with BT-549 breast; 98.3% with MDA-MB-435 melanoma; 109% with SW-620 colon; 98.2% in the test on MCF7 breast; 105% in the test on HCT-116 colon. For the same molecule, the figures for the growth with HCC-2998 colon and in the test with KM12 colon were 100% and 105%, respectively.
Take `O=C(CSc1nc2c(n1Nc1ccccc1)-c1ccccc1SC2)Nc1nccs1`: the growth with T-47D breast is 97.6%; in the test on BT-549 breast, 127%; in the test on MDA-MB-435 melanoma it was 103%; with SW-620 colon, 97.5%; with MCF7 breast, 96.3%; in the test on HCT-116 colon it was 88.3%. In addition, the growth was 99.7% in the test on HCC-2998 colon and 102% with KM12 colon.
Take `Cn1cnc([N+](=O)[O-])c1S(=O)(=O)Oc1ccccc1`: the growth in the test with T-47D breast was 5.06% (active); in the test with BT-549 breast, 100%; in the test with MDA-MB-435 melanoma, 101%; in the test on SW-620 colon, 56%; in the test with MCF7 breast, 84.3%; in the test on HCT-116 colon it was 68.4%. Moreover, the values for the growth with HCC-2998 colon and in the test on KM12 colon were 101% and 100%, respectively.
As for `CCn1c(Cc2ccccc2Nc2c(Cl)cccc2Cl)nnc1SCC(=O)Nc1cccc(OC)c1`, the growth in the test on T-47D breast is 58.9%; in the test on BT-549 breast it was 98.8%; in the test with MDA-MB-435 melanoma it was 93.4%; in the test with SW-620 colon, 85.3%; in the test with MCF7 breast, 84%; in the test with HCT-116 colon, 66.5%. Moreover, the growth was 100% in the test on HCC-2998 colon and 88% with KM12 colon.
With `CCOC(=O)C1=C(C(=O)OCC)N(c2cc(OC)c(OC)c(OC)c2)C(N)=C(C#N)C1c1cc(=O)[nH]c2ccccc12` (stereo not given), the growth was 95.4% in the test on T-47D breast; 96.5% with BT-549 breast; 96.6% in the test with MDA-MB-435 melanoma; 99.2% in the test with SW-620 colon; 96% with MCF7 breast; 100% in the test on HCT-116 colon. Besides, the growth with HCC-2998 colon is 108%; in the test with KM12 colon it was 102%.
Consider `Cc1ccc(NC(=O)c2cc(NCc3cc(O)ccc3O)ccc2O)cc1`, for which the growth with T-47D breast was 75.6%; in the test on BT-549 breast, 63.8%; with MDA-MB-435 melanoma, 106%; in the test with SW-620 colon it was 106%; in the test with MCF7 breast, 75.7%; with HCT-116 colon it was 97%. Also, the growth was 106% in the test on HCC-2998 colon and 91% in the test with KM12 colon.
